Experimental findings from PubChem BioAssay (EPA / NIEHS) are described below.

The structures appear in SMILES notation. Where “and” joins values, the source holds several entries; their conditions need not be identical. Identical values can stand only once. Calls of active or inactive are those of the source. Rule for the calls: active = hit-call score of the fitted dose curve at least 0.9, where 1 is the maximum; inconclusive = response in the unintended direction; inactive = score below 0.9.

In the test the test system is rat Monoamine Oxidase, MAO-A, Central (MAOAC), gene 29253. The experiment in a line: NVS_ENZ_rMAOAC: NovaScreen (NVS) Enzymatic Assay for rat Monoamine Oxidase, MAO-A, Central (MAOAC) (AID 2283243).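 Note: potency refers to inhibition seen as signal drop below DMSO baseline.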 The procedure: NVS_ENZ_rMAOAC is a biochemical, single-readout assay that uses extracted gene-proteins from Rat brain in a tissue-based cell-free assay. Measurements were taken 1.5 hours after chemical dosing in a 96-well plate.NVS_ENZ_rMAOAC is one of one assay component(s) measured or calculated from the NVS_ENZ_rMAOAC assay. It is designed to make measurements of enzyme activity, a form of enzyme reporter, as detected with scintillation counting signals by Lysate-based radiodetection technology.Data from the assay component NVS_ENZ_rMAOAC was analyzed into 1 assay endpoint. This assay endpoint, NVS_ENZ_rMAOAC, was analyzed in the positive analysis fitting direction relative to DMSO as the negative control and baseline of activity. Using a type of enzyme reporter, loss-of-signal activity can be used to understand changes in the enzymatic activity as they relate to the gene Maoa. Furthermore, this assay endpoint can be referred to as a primary readout, because this assay has produced multiple assay endpoints where this one serves a enzymatic activity function. To generalize the intended target to other relatable targets, this assay endpoint is annotated to the oxidoreductase intended target family, where the subfamily is monoamine oxidase.
Binding assays used specific radioligands (tritiated, iodinated) with non-radioactive competitive displacement ligands in agonist or antagonist protocols (as indicated) and various reference compounds and inhibitors to titrate specific binding to receptors and transporters. Most enzyme assays (CYPs, kinases, phosphatases, proteases, HDACs) used recombinant protein and specific substrates (fluorescence mostly, some colorimetric and radioactive) and inhibitors, followed by a biochemical separation of substrate and product. All assays for the biochemical HTS were initially run in duplicate at a single concentration (10 uM for CYP450 assays and 25 uM for all others). […] Each assay was run with positive and negative controls, and concurrent controls on every plate. The follow-up (secondary) screen tested active chemical-pairs in concentration series, as well as a few additional assays not tested in the primary screen, some selected negative inactives, and several cases re-run in the concentration series for confirmatory purposes.
In the case of `C=Cc1cccc(C)c1`, the molecule was classed as inactive.
Turning to `Oc1cccc2c(O)cccc12`, the AC50 is 25 µM (active).
For `CNNCc1ccc(C(=O)NC(C)C)cc1`, the AC50 is 18 µM (active).
Regarding `CCOC(=O)CC(C)O` (stereo not given), the call was inactive.
Turning to `O=c1c2ccccc2oc2ccccc12`, the AC50 was 7.58 µM (active).
In the case of `COC(=O)c1ccccc1C(=O)O`, the molecule was called inactive.
As for `CCCCCCCC(=O)OCC`, the half-maximal activity concentration (AC50) was 37.3 µM (active).
As for `Cn1c(=O)[nH]c2ncn(C)c2c1=O`, the AC50 is 34.9 µM (active).
On the same count and under the same terms, to `CC=Cc1ccc(OC)c(OC)c1` belongs 17.2 µM (active).
For the molecule `C#CC(O)CCC` (stereo not given), the outcome was inactive.
For `Nc1ccc2c(c1)C(=O)c1ccccc1C2=O`, the AC50 is 3.68 µM (active).
As to `c1ccc2cc3ccccc3cc2c1`, the AC50 was 25 µM (active).
Turning to `c1ccc2c(c1)[nH]c1ccccc12`, the AC50 is 16.7 µM (active).
As for `Nc1cccc2c(N)cccc12`, the AC50 is 25 µM (active).
In the case of `O=C(O)c1cc(N=Nc2ccc(S(=O)(=O)Nc3ccccn3)cc2)ccc1O`, the molecule was classed as inactive.
With `O=C(c1ccccc1)c1ccc(O)cc1O`, the AC50 is 21 µM (active).
As for `CC(N)=O`, the result was inactive.
Turning to `Cc1nc(-c2ccc3c(c2)CCN(CCC2CCC(NC(=O)/C=C/c4ccc(F)cc4)CC2)CC3)no1` (stereo not given), the molecule was called inactive.
With `Nc1nc(N)c2nc(CNc3ccc(C(=O)N[C@@H](CCC(=O)O)C(=O)O)cc3)cnc2n1`, the AC50 is 0.889 µM (active).
Regarding `Nc1ccc(Oc2cccc(Oc3ccc(N)cc3)c2)cc1`, the AC50 is 22.7 µM (active).
Consider `CCCCCCc1ccc(O)cc1O`, for which the AC50 is 16.5 µM (active).
For the molecule `N#CSCSc1nc2ccccc2s1`, the AC50 was 45.9 µM (active).
The same measure, in the same setting: as for `O=C(c1ccc(O)cc1O)c1ccc(O)cc1O`, the figure is 6.91 µM (active).
As to `c1ccc2[nH]c(-c3cscn3)nc2c1`, the outcome was inactive.
`CCCCCCCCCCCCCC[N+](C)(C)C`: the AC50 was 31.1 µM (active).
As to `O=C1c2ccc(O)c(O)c2C(=O)c2c(O)ccc(O)c21`, the result was inactive.
As to `O=c1c(-c2ccc(O)cc2)coc2cc(O)cc(O)c12`, the concentration at half-maximal activity (AC50) was 10.6 µM (active) and 12.2 µM (active) and 2.7 µM (active).
As to `CC(=O)Nc1ccc(C(=O)CCl)cc1`, the AC50 was 5.58 µM (active).
For `Oc1ccc(/C=C/c2cc(O)cc(O)c2)cc1`, the AC50 was 1.58 µM (active).
Same read-out and setting: to `CN(C)c1ccc(C(=C2C=CC(=[N+](C)C)C=C2)c2ccc(N(C)C)cc2)cc1` belongs 25 µM (active).
The same measure, in the same setting: as for `O=C1c2ccccc2C(=O)c2c(O)ccc(O)c21`, the figure is 18.3 µM (active); as for `Nc1ccc(Cl)c([N+](=O)[O-])c1`, 12.8 µM (active).
As to `c1ccc2c(c1)ccc1ncccc12`, the AC50 was 2.35 µM (active).
For `CCOC(=O)C(C)Oc1ccc(Oc2nc3ccc(Cl)cc3o2)cc1` (stereo not given), the result was inactive.
For the molecule `CC(=O)[C@H]1CC[C@H]2[C@@H]3CCC4=CC(=O)CC[C@]4(C)[C@H]3CC[C@]12C`, the outcome was inactive.
Consider `CCOC(=O)O[C@H](C)OC(=O)c1ccc2c(c1)cc(C(=O)NC1CCN(C(C)C)CC1)n2Cc1cc(-c2ccc(Cl)s2)on1`, for which the AC50 is 23.6 µM (active).
Still for that read-out and setting: to `CCCCCc1ccc(O)cc1` belongs 17.3 µM (active).
Regarding `Oc1ccc(C(c2ccc(O)cc2)C(Cl)(Cl)Cl)cc1`, the outcome was inactive.
Regarding `Clc1cccc(Cl)n1`, the molecule was classed as inactive.
As to `CCCOc1sc(C(=O)N2CCC(c3cc(CN)ccc3F)CC2)c(C)c1Br`, the AC50 is 0.439 µM (active).
